Data as given in PubChem BioAssay (Tox21).
Unmarked numbers belong to inactive results. Calls come from the whole dose curve. Positions of bridges follow the written chain, without caps; N, C: chain ends. Non-standard residues stand in square brackets, D forms with d. Residues, ends and D or L forms follow the SMILES beside them. hArg = N=C(N)NCCCC[C@H](N)C(=O)O; Mpa = O=C(O)CCS

biological target: Thyrotropin-releasing hormone receptor (Homo sapiens) (UniProt P34981); assay: qHTS assay to identify small molecule agonists of the thyrotropin-releasing hormone receptor (TRHR) signaling pathway (AID 1346891); conditions: TRHR-HEK293 calcium fluorescence, agonist mode; series mostly up to 57.6 µM; activation: at the top concentration;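 note: HEK293 cells expressing TRHR with calcium dye readout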
From the text: National Center for Advancing Translational Sciences [NCATS] NIH Chemical Genomics Center [NCGC] U.S. Environmental Protection Agency [EPA] National Institutes of Environmental Health Sciences [NIEHS] National Toxicology Program [NTP] Assay overview: Thyrotropin-releasing hormone (TRH) receptor (TRHR) is a G-protein-coupled receptor which binds the tripeptide thyrotropin releasing hormone. TRHR is found in the brain and, when bound by TRH, acts (through phospholipase C) to increase intracellular inositol trisphosphate. It plays a crucial role in the anterior pituitary where it controls the synthesis and secretion of thyroid stimulating hormone and prolactin. The TRHR-Hek293 assay is a cell-based assay, and it has the potential to screen G protein-coupled receptors. A compound/drug can either activate (agonist) or suppress (antagonist) GPCRs that can be monitored by levels of intracellular calcium. Using this assay, the Tox21 10K compound library was screened to identify potential TRHR agonists.
Assay Protocol Summary: The TRHR-Hek293 cells were dispensed at 1500cells/4uL/well in 1536-well black-clear bottom plates using a Multidrop dispenser. After the assay plates were incubated at a 37 C/5% CO2 incubator for 18 hours, 4 uL of Dye-Loading Solution was added to each well. The plates were incubated at 37 C for 2 hours. For agonist mode, 23 nL of compounds dissolved in DMSO, positive controls or DMSO only was transferred to the assay plate by a pin tool. The fluorescence intensity in the plates was measured using FDSS 7000EX kinetic plate reader for 3 min at 1 sec intervals. Each test compound was measured at 15 concentrations and in triplicates.
% is set by controls: 0 for no effect and ±100 for the full control effect.

Chain of Thyrotropin-releasing hormone receptor (Homo sapiens) (P34981 whole entry, looked up): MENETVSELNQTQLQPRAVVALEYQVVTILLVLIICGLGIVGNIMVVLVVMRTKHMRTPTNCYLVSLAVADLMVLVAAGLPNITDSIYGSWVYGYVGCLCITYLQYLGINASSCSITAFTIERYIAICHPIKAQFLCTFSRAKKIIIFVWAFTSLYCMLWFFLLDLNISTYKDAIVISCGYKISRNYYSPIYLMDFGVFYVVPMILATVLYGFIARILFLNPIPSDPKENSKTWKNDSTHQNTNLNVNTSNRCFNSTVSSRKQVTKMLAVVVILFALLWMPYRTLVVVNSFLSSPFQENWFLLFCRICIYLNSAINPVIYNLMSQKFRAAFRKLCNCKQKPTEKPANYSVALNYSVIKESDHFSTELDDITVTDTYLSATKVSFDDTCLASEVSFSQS

| Structure (SMILES) | activation |
| --- | --- |
| Cc1ccc(C(=O)O)cc1[N+](=O)[O-] | 0.0432% |
| Cc1c(N)cccc1Cl | -0.226% |
| CCCC(=O)OCCC(C)CCC=C(C)C (stereo not given) | -0.0098% |
| CCCCCCC1(C)CCC(=O)O1 (stereo not given) | 0.496% |
| OC[C@H]1O[C@@H](O[C@@H]2[C@@H](CO)O[C@](O)(CO)[C@H]2O)[C@H](O)[C@@H](O)[C@H]1O | 0.0678% [at 26.5 µM] |
| CN(C)CC/C=C1/c2ccccc2COc2ccc(CC(=O)O)cc21 | 0.256% [at 26.5 µM] |
| Nc1nnnn1-c1ccccc1 | 0.113% [at 26.5 µM] |
| NCc1ccc(S(N)(=O)=O)cc1 | -0.4% [at 26.5 µM] |
| CC(C)(C)NC[C@H](O)COc1cccc2c1CCCC2=O | -0.194% [at 26.5 µM] |
| NC(=O)[C@@H]1CSSCCC(=O)N[C@@H](CCCCN=C(N)N)C(=O)NCC(=O)N[C@@H](CC(=O)O)C(=O)N[C@@H](Cc2c[nH]c3ccccc23)C(=O)N2CCC[C@H]2C(=O)N1 ([Mpa][hArg]GDWPC-NH2; disulfide 1-7) | -0.426% [at 26.5 µM] |
| Cc1cccc(Cl)c1 | -0.301% |
| O=C(O)c1cc2ccccc2nc1C(=O)O | 0.0451% |
| OCC(O)CN1CCN(c2ccccc2)CC1 (stereo not given) | 0.139% [at 26.5 µM] |
| CCCSSCCC | -0.0485% |
| CC(Oc1cc(Cl)ccc1Cl)C(=O)O (stereo not given) | -0.246% |
| CC1(C)Cc2cccc(N)c2O1 | -0.422% |
| ONc1ccccc1 | 0.358% |
| O=C(CCCCC(=O)Nc1c(I)cc(I)c(C(=O)O)c1I)Nc1c(I)cc(I)c(C(=O)O)c1I | -0.242% [at 26.5 µM] |
| C=CC/C=C/C | -0.357% |
| CC(C)Nc1ccccc1 | -0.243% |

| Structure (SMILES) | activation |
| --- | --- |
| COc1cc(OC)nc(O[C@H](C(=O)O)C(OC)(c2ccccc2)c2ccccc2)n1 | 0.247% [at 26.5 µM] |
| c1ccc(B(c2ccccc2)c2ccccc2)cc1 | -0.154% |
| COc1cc2c(cc1OC)C(=O)C(CC1CCN(Cc3ccccc3)CC1)C2 (stereo not given) | -0.0764% [at 26.5 µM] |
| CCC[C@@H]1C[C@@H](C(=O)N[C@@H]([C@H]2O[C@H](SC)[C@H](O)[C@@H](O)[C@H]2O)[C@@H](C)O)N(C)C1 | -0.0509% [at 26.5 µM] |
| CO[Si](CCCn1c(=O)n(CCC[Si](OC)(OC)OC)c(=O)n(CCC[Si](OC)(OC)OC)c1=O)(OC)OC | -0.394% [at 26.5 µM] |
| O=C=NCC1CCCC(CN=C=O)C1 (stereo not given) | 0.0451% |
| CC1=NN(c2ccc(S(=O)(=O)O)cc2)C(=O)C1 | 0.0755% |
| CN1CCOC(c2ccccc2)c2ccccc2C1 (stereo not given) | -0.0582% [at 26.5 µM] |
| Cc1c(NC(=O)c2cccnc2)c(=O)n(-c2ccccc2)n1C | -0.497% [at 26.5 µM] |
| CC1(C)[C@H]2CC[C@](C)(C2)[C@H]1O | 0.0227% |
| C=CCN1C[C@H](C(=O)N(CCCN(C)C)C(=O)NCC)C[C@@H]2c3cccc4[nH]cc(c34)C[C@H]21 | 0.726% [at 26.5 µM] |
| N[C@@H](Cc1ccc(O)cc1)C(=O)O | -0.36% [at 5.23 µM] |
| CCN1CCCC1CN (stereo not given) | 0.0028% [at 26.5 µM] |
| OC1OCCOC1O (stereo not given) | -0.7% |
| CC(=O)CCc1ccc(OC(C)=O)cc1 | -0.0421% |
| CN(C)CCCCl | 0.352% |
| COc1cc(/C=C/C(N)=O)cc(OC)c1OC | -0.234% [at 26.5 µM] |
| CCOC(CN1CCN(CC(C)C(=O)c2ccccc2)CC1)c1ccccc1 (stereo not given) | 0.148% [at 11.8 µM] |
| CC1OCCC1=O (stereo not given) | 0.029% |
| COP(=O)(O)OP(=O)(O)OC | -0.548% |
